Source: PubChem BioAssay
Calls of active or inactive are those of the source. The rule behind the calls is not given here.

Tests used:
[1] = liver-stage malaria parasite load reduction – cell-based, known kinase inhibitor set, luminescence, hepatoma host viability (AID 624392); conditions: Plasmodium liver stage in hepatoma cells, luciferase luminescence, concentration not given here; liver cell % of control: measured here: host liver cell viability; parasite % of control: stronger effect = lower value;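 note: infected cells incubated roughly two days before readout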
[2] = altered dexamethasone sensitivity, NF-kB reporter, cell-based, luciferase, IL-1B stimulus (AID 624486); conditions: IL-1B + dexamethasone, luminescence; percent of negative control (+Dex): actives lie on both sides, concentration not given here; z-score: measured here: IL-1B alone, no Dex;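 for percent of negative control (+Dex): 100% = mean signal of vehicle control wells on the plate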
[3] = target: Cellular tumor antigen p53 (Homo sapiens) (UniProt P04637); assay: GFP-p53 level modulators in HPV16+ cells – imaging, known kinase inhibitor set, EGFP/DsRed ratio (AID 1053116); conditions: GFP-p53 stability, stronger effect = higher value; EGFP object count: measured here: GFP-p53 positive objects count;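 note: cells exposed to compounds for 24 h at 37 °C before reading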
Chain of Cellular tumor antigen p53 (Homo sapiens) (P04637 whole entry, looked up): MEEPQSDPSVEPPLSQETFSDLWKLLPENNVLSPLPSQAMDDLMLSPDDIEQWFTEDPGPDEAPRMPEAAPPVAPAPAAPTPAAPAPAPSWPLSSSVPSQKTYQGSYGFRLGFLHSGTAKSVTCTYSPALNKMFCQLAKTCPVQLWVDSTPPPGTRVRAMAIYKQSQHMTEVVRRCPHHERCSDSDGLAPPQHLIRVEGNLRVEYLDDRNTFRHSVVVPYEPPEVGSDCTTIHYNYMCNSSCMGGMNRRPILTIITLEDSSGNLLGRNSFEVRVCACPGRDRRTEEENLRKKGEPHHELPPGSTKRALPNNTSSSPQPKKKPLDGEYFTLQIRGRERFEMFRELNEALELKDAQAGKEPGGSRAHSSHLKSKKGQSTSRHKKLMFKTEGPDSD

[4] = inducers of IRF3 signaling, differentiated THP-1 – cell-based, PMA-stimulated THP-1, luminescence (AID 1053176); conditions: PMA-differentiated THP-1, IRF3 reporter luminescence; stronger effect = higher value

SMILES | liver cell % of control [1] [%] | parasite % of control [1] | percent of negative control (+Dex) [2] | z-score [2] | EGFP object count [3] | EGFP/DsRed ratio [3] | fraction signal [4]
CN(C)CC#Cc1cccc(C(=O)c2cnn(-c3ccc(F)cc3)c2N)c1 | 101 | 74.8% (inactive) | 109% (inactive) | 1.23 | 3 | 0.0589 (inactive) | -0.001 (inactive)
CCOc1ccccc1CCN=C1NC(=O)C(=Cc2ccc3ncccc3c2)S1 | 106 | 66% (inactive) | 90% (inactive) | -0.335 | 11.5 | 0.141 (inactive) | 0.031 (inactive)
O=C1NC(=NCCCc2ccccc2)SC1=Cc1ccc2ncccc2c1 | 104 | 43% (inactive) | 83% (inactive) | -0.69 | 5 | 0.104 (inactive) | -0.011 (inactive)
Cn1cc(C2=C(c3cn(CCCCCSC(=N)N)c4ccccc34)C(=O)NC2=O)c2ccccc21 | 88.1 | 29.3% (inactive) | 99.5% (inactive) | 1.02 | 24.5 | 0.037 (inactive) | -0.007 (inactive)
Cn1cc(C2=C(c3c4n(c5ccccc35)CCCCC4)C(=O)NC2=O)c2ccccc21 | 80.1 | 66.1% (inactive) | 100% (inactive) | -0.31 | 7 | 0.223 (inactive) | -0.005 (inactive)
O=c1c(Oc2ccc(F)cc2F)cc2cnc(NC3CCOCC3)nc2n1C1CC1 | 113 | 52.9% (inactive) | 92.5% (inactive) | -0.435 | 4 | 0.269 (inactive) | -0.0095 (inactive)
Cn1cc(C2=C(Nc3ccccc3)C(=O)NC2=O)c2ccccc21 | 106 | 67.5% (inactive) | 106% (inactive) | 0.495 | 7 | 0.118 (inactive) | -0.007 (inactive)
O=C1NC(=NCc2ccccc2Br)SC1=Cc1ccc2ncccc2c1 | 130 | 32.9% (inactive) | 85.5% (inactive) | -0.56 | 8 | 0.253 (inactive) | -0.0095 (inactive)
Cc1c(C2=C(c3cn(C)c4ccccc34)C(=O)NC2=O)c2ccccc2n1C | 103 | 53.6% (inactive) | 102% (inactive) | -0.055 | 9 | 0.392 (inactive) | 0.0015 (inactive)
Nc1c(C(=O)c2cccc(CCS(N)(=O)=O)c2)cnn1-c1ccc(F)cc1 | 92.4 | 53.8% (inactive) | 105% (inactive) | 0.275 | 2 | 0.0563 (inactive) | 0.0055 (inactive)
COc1cc[nH]c1C=C1C(=O)Nc2ccc([N+](=O)[O-])c(N3CCC(O)C3)c21 (stereo not given) | 102 | 15.7% (inactive) | 29.5% (active) | -7.83 | 3.5 | 0.0609 (inactive) | -0.018 (inactive)
COc1ccccc1CN=C1NC(=O)C(=Cc2ccc3ncccc3c2)S1 | 98.9 | 28.1% (inactive) | 91.5% (inactive) | -0.71 | 4.5 | 0.187 (inactive) | -0.0025 (inactive)
Cn1cc(C2=C(c3c[nH]c4ccccc34)C(=O)NC2=O)c2ccccc21 | 85.3 | 60.7% (inactive) | 101% (inactive) | -1.61 | 73 | 0.286 (inactive) | 0.0015 (inactive)
CC(c1ccccc1)C(C(=O)Nc1ccc(I)cc1F)N1C(=O)NC(c2ccc(OCC(O)CO)cc2)C1=O (stereo not given) | 85.7 | 72.5% (inactive) | 55% (active) | -3.5 | 5 | 0.306 (inactive) | 0.0035 (inactive)
Nc1c(C(=O)c2cccc(-c3ccncc3)c2)cnn1-c1ccc(F)cc1 | 101 | 36.5% (inactive) | 95.5% (inactive) | 0.895 | 2 | 0.219 (inactive) | -0.003 (inactive)
CC(=O)NC(Cc1ccc(OP(=O)(O)O)cc1)C(=O)NC1CCC(=O)N2CCCC(C(=O)Nc3cccc4ccccc34)N2C1=O (stereo not given) | 103 | 47% (inactive) | 104% (inactive) | 0.475 | 6.5 | 0.135 (inactive) | -0.007 (inactive)
O=[N+]([O-])c1ccc2c(c1)C(c1ccccc1Cl)=Nc1c(n[nH]c1-c1cccnc1)N2 | 237 | 4.98% (inactive) | 102% (inactive) | -0.45 | 8 | 0.194 (inactive) | 0.01 (inactive)
COc1ccccc1CCN=C1NC(=O)C(=Cc2ccc3ncccc3c2)S1 | 109 | 68.7% (inactive) | 90.5% (inactive) | -0.58 | 5 | 0.0846 (inactive) | 0.39 (active)
Cn1cc(C2=C(c3cn(CCCN=C(N)N)c4ccccc34)C(=O)NC2=O)c2ccccc21 | 110 | 44.7% (inactive) | 101% (inactive) | 0.295 | 7.5 | 0.202 (inactive) | -0.005 (inactive)
Cn1c(=O)c(Cc2ccccc2F)cc2cnc(NC3CCOCC3)nc21 | 106 | 64.6% (inactive) | 107% (inactive) | 0.55 | 2.5 | 0.0998 (inactive) | 0.0035 (inactive)
